# PubChem BioAssay AID720690 (Broad Institute, 2013)
# Potency and affinity values are given separately. Values without a mark were called inactive.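 Rule for the calls: active = every repeat run showing a signal drop whose fitted half-maximal concentration is at most twice the top tested concentration; inconclusive = repeat runs disagree, or flat partial drop, or poor fit; inactive = the rest.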
# Test: HEK293T cytotoxicity, dose response, cytotoxicity control for miR-122 modulator project, cell-based, activator set, cherry-pick (AID 720690);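 note: 0% = neutral control wells and -100% = MG132 cytotoxic control wells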
# Conditions: HEK293T viability, CellTiter-Glo luminescence, 48 h; series mostly up to 26 µM; activity change, negative = cytotoxicity: at the top concentration
row,Structure (SMILES),"activity change, negative = cytotoxicity"
1,COc1ccc2c(c1)c(CCN)c(C)n2Cc1ccccc1,-8.74%
2,COc1ccc(C2SCC(=O)Nc3c2c(=O)[nH]n3C2CCCCCC2)cc1 (centres undefined),1.34%
3,O=C1NC(=O)N(CCC2=CCCCC2)C(=O)/C1=C\c1cccs1,-3.88%
4,O=C(c1ccco1)c1cn(Cc2ccccc2Cl)c2ccccc12,-11.6%
